Targets with a hit are over-represented here; the source holds about 7,900 in all. About 0.6% of all pairs of compound and target were hits. Unmarked numbers belong to inactive results.
Columns and labels:
Experiment in all cases: log2 fold change, soluble protein after heating vs DMSO (PISA); higher = thermal stabilisation; K562 cells, 10 uM, 30 min; active = over 0.2 and 3.5 SD of the protein, either way, in both replicates (recomputed)
[1] = compound: COC1=CC=C(C=C1)CN2C=CC3=C2C=C(C=C3)C(=O)NO
Method in brief: (§1)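 K562 cells at 2×10^6 cells/mL were given 10 μM compound for 30 min. Aliquots then went through 3 min of heating across 48°C-58°C, were pooled, and were extracted in PBS with 0.5% NP-40 at 4°C, and the supernatant after 21,000xg for 90 min was quantified by TMTpro 16plex LC-MS/MS with channel sums equalised. Thermal stability relative to control samples, from duplicates, is given as log2 fold change.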

filanesib = compound: CON(C)C(=O)N1N=C(c2cc(F)ccc2F)S[C@@]1(CCCN)c1ccccc1 [filanesib]
Method in brief: as §1

zotarolimus = compound: CO[C@H]1C[C@@H]2CC[C@@H](C)[C@@](O)(O2)C(=O)C(=O)N2CCCC[C@H]2C(=O)O[C@H]([C@H](C)C[C@@H]2CC[C@H](n3cnnn3)[C@H](OC)C2)CC(=O)[C@H](C)/C=C(\C)[C@@H](O)[C@@H](OC)C(=O)[C@H](C)C[C@H](C)/C=C/C=C/C=C/1C [zotarolimus]
Method in brief: as §1

idasanutlin = compound: COc1cc(C(=O)O)ccc1NC(=O)[C@@H]1N[C@@H](CC(C)(C)C)[C@](C#N)(c2ccc(Cl)cc2F)[C@H]1c1cccc(Cl)c1F [idasanutlin]
Method in brief: as §1

alisertib = compound: COc1cc(Nc2ncc3c(n2)-c2ccc(Cl)cc2C(c2c(F)cccc2OC)=NC3)ccc1C(=O)O [alisertib]
Method in brief: as §1

[2] = compound: COc1cc2nc(-c3cc(F)ccc3O)nc(N[C@@H]3CNC[C@H]3C(C)(C)O)c2cc1OC
Method in brief: as §1

gefitinib = compound: COc1cc2ncnc(Nc3ccc(F)c(Cl)c3)c2cc1OCCCN1CCOCC1 [gefitinib]
Method in brief: as §1

[3] = compound: COc1cccc2cc(-c3nc([C@H]4CC[C@H](C(=O)O)CC4)n4ncnc(N)c34)[nH]c12
Method in brief: as §1

lapatinib = compound: CS(=O)(=O)CCNCc1ccc(-c2ccc3ncnc(Nc4ccc(OCc5cccc(F)c5)c(Cl)c4)c3c2)o1 [lapatinib]
Method in brief: as §1

pictilisib = compound: CS(=O)(=O)N1CCN(Cc2cc3nc(-c4cccc5[nH]ncc45)nc(N4CCOCC4)c3s2)CC1 [pictilisib]
Method in brief: as §1

[4] = compound: CS(=O)(=O)c1ccc(-c2cnc(N)c(C(=O)Nc3ccccc3)n2)cc1
Method in brief: as §1

crizotinib = compound: C[C@@H](Oc1cc(-c2cnn(C3CCNCC3)c2)cnc1N)c1c(Cl)ccc(F)c1Cl [crizotinib]
Method in brief: as §1

[5] = compound: C[C@@H]1COCCN1C2=NC(=NC(=C2)C3(CC3)S(=O)(=O)C)C4=C5C=CNC5=CC=C4
Method in brief: as §1

[6] = compound: C[C@H](C1=CC=C(C=C1)C(=O)NC2=C3C=CNC3=NC=C2)N
Method in brief: as §1

duvelisib = compound: C[C@H](Nc1ncnc2nc[nH]c12)c1cc2cccc(Cl)c2c(=O)n1-c1ccccc1 [duvelisib]
Method in brief: as §1

gandotinib = compound: Cc1cc(Nc2cc(CN3CCOCC3)c3nc(C)c(Cc4ccc(Cl)cc4F)n3n2)n[nH]1 [gandotinib]
Method in brief: as §1

tozasertib = compound: Cc1cc(Nc2cc(N3CCN(C)CC3)nc(Sc3ccc(NC(=O)C4CC4)cc3)n2)n[nH]1 [tozasertib]
Method in brief: as §1

[7] = compound: Cc1cc(SCc2sc(-c3ccc(C(F)(F)F)cc3)nc2C)ccc1OCC(=O)O
Method in brief: as §1

doramapimod = compound: Cc1ccc(-n2nc(C(C)(C)C)cc2NC(=O)Nc2ccc(OCCN3CCOCC3)c3ccccc23)cc1 [doramapimod]
Method in brief: as §1

ispinesib = compound: Cc1ccc(C(=O)N(CCCN)[C@@H](c2nc3cc(Cl)ccc3c(=O)n2Cc2ccccc2)C(C)C)cc1 [ispinesib]
Method in brief: as §1

Sequence of UniProt Q9NXF7 (Q9NXF7 whole entry, looked up): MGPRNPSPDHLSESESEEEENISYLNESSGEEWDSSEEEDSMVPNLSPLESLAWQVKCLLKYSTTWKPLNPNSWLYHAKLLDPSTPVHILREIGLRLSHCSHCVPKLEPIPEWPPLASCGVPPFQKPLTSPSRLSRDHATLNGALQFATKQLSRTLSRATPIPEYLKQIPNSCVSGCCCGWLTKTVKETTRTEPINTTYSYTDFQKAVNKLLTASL
Sequence of UniProt Q96EV8 (Q96EV8 whole entry, looked up): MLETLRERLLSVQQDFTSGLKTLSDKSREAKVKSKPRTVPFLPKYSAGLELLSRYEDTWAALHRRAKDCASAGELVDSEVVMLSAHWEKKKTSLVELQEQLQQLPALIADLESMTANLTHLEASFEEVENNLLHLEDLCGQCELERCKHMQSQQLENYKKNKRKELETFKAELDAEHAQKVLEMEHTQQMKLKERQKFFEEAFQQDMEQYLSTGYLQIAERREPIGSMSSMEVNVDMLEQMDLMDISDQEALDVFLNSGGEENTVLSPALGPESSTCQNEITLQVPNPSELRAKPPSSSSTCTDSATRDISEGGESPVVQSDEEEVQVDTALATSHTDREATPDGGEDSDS
Sequence of UniProt P49366 (P49366 whole entry, looked up): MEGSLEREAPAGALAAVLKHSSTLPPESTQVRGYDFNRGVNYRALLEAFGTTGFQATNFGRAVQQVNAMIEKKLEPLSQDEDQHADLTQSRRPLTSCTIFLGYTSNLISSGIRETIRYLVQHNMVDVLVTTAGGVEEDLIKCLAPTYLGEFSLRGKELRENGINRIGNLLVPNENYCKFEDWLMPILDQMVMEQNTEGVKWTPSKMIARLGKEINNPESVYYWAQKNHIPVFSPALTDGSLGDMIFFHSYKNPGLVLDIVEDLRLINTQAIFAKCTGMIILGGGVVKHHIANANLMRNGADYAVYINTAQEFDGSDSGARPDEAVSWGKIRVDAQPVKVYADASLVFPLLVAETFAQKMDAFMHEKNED
Sequence of UniProt Q8N612 (Q8N612 whole entry, looked up): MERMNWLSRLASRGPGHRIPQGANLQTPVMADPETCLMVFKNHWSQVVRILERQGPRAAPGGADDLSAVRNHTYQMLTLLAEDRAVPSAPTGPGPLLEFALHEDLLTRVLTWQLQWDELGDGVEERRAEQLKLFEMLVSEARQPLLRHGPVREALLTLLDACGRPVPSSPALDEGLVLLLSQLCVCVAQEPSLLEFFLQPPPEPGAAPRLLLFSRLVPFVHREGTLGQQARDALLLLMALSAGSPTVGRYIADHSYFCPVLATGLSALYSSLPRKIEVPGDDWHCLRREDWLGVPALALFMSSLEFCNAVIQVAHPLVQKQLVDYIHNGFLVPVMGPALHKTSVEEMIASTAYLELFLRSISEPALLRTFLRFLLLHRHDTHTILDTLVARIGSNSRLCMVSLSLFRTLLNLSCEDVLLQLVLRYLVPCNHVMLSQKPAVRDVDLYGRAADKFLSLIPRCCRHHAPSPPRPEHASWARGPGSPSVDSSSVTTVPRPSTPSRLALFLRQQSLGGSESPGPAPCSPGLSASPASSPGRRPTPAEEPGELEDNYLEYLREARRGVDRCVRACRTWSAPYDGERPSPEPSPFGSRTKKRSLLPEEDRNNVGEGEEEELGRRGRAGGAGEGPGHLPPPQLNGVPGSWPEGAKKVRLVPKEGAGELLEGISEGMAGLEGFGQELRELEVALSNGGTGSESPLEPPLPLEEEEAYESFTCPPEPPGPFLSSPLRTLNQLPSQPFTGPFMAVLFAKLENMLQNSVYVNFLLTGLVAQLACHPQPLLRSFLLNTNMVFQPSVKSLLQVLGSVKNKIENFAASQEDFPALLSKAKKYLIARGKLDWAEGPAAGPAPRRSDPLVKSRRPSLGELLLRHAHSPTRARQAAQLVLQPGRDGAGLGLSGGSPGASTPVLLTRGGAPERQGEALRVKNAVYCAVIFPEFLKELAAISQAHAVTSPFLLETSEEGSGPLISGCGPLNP
Sequence of UniProt Q15392 (Q15392 whole entry, looked up): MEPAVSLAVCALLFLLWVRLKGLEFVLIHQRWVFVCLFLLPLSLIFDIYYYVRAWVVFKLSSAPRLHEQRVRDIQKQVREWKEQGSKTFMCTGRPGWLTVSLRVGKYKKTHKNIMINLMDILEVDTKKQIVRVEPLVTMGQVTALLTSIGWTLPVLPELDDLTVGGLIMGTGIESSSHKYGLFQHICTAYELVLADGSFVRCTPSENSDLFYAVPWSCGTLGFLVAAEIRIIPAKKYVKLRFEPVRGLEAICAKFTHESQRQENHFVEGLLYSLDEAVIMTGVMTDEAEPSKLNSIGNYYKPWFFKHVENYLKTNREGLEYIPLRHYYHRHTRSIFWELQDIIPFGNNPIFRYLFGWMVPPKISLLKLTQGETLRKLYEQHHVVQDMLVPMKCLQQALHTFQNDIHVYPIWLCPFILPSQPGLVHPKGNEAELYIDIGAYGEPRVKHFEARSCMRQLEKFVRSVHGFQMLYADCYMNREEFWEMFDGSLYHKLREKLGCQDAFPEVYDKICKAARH
Sequence of UniProt P53634 (P53634 whole entry, looked up): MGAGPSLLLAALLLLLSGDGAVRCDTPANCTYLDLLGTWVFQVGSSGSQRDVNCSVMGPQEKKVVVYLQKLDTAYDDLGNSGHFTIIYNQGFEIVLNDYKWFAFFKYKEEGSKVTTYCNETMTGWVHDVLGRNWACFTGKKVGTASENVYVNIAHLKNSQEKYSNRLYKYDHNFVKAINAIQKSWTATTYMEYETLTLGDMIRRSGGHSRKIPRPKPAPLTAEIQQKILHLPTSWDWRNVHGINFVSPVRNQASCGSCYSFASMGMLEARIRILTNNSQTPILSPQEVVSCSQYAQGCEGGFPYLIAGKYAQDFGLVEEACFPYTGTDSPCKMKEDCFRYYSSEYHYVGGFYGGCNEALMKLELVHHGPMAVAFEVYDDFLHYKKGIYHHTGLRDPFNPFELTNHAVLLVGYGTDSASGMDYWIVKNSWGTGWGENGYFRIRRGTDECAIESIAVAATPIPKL
Sequence of UniProt Q9BW60 (Q9BW60 whole entry, looked up): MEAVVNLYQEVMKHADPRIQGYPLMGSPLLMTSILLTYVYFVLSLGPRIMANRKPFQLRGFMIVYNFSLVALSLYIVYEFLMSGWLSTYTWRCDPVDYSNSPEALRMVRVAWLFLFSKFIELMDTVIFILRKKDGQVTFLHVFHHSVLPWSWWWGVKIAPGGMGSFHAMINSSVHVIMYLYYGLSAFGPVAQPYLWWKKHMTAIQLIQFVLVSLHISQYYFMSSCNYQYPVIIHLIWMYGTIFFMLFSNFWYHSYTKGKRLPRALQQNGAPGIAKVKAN
Sequence of UniProt O60610 (O60610 whole entry, looked up): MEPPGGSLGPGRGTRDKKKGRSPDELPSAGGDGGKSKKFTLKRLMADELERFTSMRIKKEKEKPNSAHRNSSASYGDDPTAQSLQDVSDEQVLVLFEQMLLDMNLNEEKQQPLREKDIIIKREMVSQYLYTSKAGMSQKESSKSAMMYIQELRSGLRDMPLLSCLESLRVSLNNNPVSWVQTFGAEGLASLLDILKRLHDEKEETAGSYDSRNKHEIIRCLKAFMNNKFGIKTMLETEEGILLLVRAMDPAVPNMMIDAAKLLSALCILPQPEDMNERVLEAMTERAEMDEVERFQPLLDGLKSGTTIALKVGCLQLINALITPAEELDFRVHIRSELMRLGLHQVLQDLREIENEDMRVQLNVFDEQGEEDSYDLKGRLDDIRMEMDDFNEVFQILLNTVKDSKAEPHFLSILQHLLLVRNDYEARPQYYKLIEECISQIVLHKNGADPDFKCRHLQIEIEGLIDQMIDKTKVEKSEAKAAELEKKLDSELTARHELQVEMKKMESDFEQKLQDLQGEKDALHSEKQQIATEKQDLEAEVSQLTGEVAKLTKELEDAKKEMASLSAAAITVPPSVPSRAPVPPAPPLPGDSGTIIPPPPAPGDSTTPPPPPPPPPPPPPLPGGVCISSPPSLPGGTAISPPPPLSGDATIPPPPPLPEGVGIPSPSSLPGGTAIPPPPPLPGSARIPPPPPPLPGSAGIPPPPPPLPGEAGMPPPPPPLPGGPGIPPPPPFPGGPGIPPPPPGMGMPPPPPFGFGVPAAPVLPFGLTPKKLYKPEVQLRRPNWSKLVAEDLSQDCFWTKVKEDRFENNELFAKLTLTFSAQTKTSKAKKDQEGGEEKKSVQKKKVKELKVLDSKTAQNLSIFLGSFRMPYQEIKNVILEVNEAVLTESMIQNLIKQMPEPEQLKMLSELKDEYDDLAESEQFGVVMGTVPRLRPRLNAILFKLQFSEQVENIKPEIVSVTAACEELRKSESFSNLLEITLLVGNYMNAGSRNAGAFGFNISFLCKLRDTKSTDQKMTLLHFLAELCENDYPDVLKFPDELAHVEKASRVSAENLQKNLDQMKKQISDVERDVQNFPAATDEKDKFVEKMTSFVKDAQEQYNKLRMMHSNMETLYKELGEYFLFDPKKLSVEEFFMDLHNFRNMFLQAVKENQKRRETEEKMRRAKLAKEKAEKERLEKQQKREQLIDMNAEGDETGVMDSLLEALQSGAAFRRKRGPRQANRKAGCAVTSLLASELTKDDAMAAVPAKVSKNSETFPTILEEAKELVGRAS
Sequence of UniProt Q9UJU6 (Q9UJU6 whole entry, looked up): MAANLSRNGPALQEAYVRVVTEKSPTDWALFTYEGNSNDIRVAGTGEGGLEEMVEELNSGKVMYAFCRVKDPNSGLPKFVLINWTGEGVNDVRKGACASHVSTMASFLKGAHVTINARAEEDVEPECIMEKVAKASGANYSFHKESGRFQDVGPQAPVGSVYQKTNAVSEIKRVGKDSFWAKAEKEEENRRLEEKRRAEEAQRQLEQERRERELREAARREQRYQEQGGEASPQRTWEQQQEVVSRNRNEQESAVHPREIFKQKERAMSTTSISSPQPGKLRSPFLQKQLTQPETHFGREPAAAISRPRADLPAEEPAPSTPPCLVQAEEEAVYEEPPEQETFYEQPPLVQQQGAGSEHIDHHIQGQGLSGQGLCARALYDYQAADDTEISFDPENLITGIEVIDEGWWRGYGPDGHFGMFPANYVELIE

Target | log2 fold change [1] | log2 fold change (filanesib) | log2 fold change (zotarolimus) | log2 fold change (idasanutlin) | log2 fold change (alisertib) | log2 fold change [2] | log2 fold change (gefitinib) | log2 fold change [3] | log2 fold change (lapatinib) | log2 fold change (pictilisib) | log2 fold change [4] | log2 fold change (crizotinib) | log2 fold change [5] | log2 fold change [6] | log2 fold change (duvelisib) | log2 fold change (gandotinib) | log2 fold change (tozasertib) | log2 fold change [7] | log2 fold change (doramapimod) | log2 fold change (ispinesib)
DIAPH1 (UniProt O60610) | 0.008 | 0.083 | 0.081 | 0.04 | -0.099 | -0.06 | 0.046 | -0.193 | 0.075 | 0.006 | 0.047 | -0.152 | -0.054 | 0.168 | -0.058 | -0.063 | 0.153 | 0.125 | 0.135 | -0.089
FAM83D (UniProt Q9H4H8) | -0.009 | 0.062 | 0.051 | -0.109 | -0.135 | 0.018 | 0.05 | -0.034 | 0.021 | -0.136 | -0.018 | -0.061 | 0.021 | 0.014 | 0.001 | -0.308 (active) | 0.025 | 0.08 | -0.009 | 0.064
DBNL isoform 3 (UniProt Q9UJU6) | 0.096 | 0.006 | -0.018 | 0.02 | 0.025 | -0.002 | 0.021 | -0.016 | 0.016 | 0.027 | 0.041 | -0.116 | 0.073 | -0.016 | 0.037 | -0.094 | 0.048 | -0.015 | 0.054 | -0.048
DNAAF2 (UniProt Q9NVR5) | 0.009 | -0.012 | 0.016 | -0.033 | 0.005 | 0.015 | 0.035 | 0.062 | -0.026 | 0.232 | 0.018 | -0.015 | -0.067 | 0.003 | 0.019 | -0.182 | 0.02 | -0.034 | 0.042 | 0.032
DCAF16 (UniProt Q9NXF7) | 0.065 | 0.077 | 0.035 | 0.037 | -0.07 | 0.021 | 0.022 | 0 | -0.168 | 0.132 | 0.058 | 0.001 | 0.176 | -0.103 | 0.054 | 0.069 | 0.079 | 0.17 | -0.005 | 0.036
DTNBP1 (UniProt Q96EV8) | -0.033 | -0.115 | -0.009 | -0.068 | -0.003 | 0.004 | 0.018 | 0.044 | -0.041 | 0.073 | 0.093 | 0 | 0.079 | -0.014 | -0.012 | -0.104 | -0.034 | 0.022 | -0.009 | -0.073
CTSC (UniProt P53634) | 0.019 | -0.065 | 0.001 | -0.024 | 0.021 | -0.04 | 0.036 | 0.026 | -0.031 | 0.083 | 0.042 | -0.037 | -0.015 | -0.062 | 0.018 | 0 | 0.063 | -0.047 | 0.013 | -0.057
EBNA1BP2 (UniProt Q99848) | -0.054 | 0.686 | 0.069 | 0.283 | -0.172 | -0.095 | -0.01 | -0.216 | 0.153 | -0.069 | -0.013 | -0.025 | -0.236 | 0.394 | -0.138 | 0.104 | 0.191 | 0.025 | 0.282 | 0.21
ELOVL1 (UniProt Q9BW60) | -0.103 | -0.139 | -0.051 | -0.051 | 0.032 | -0.084 | -0.087 | 0.032 | -0.078 | -0.046 | 0.082 | -0.182 | -0.065 | -0.14 | 0.124 | -0.206 | -0.003 | 0.078 | -0.082 | -0.297
DHCR24 (UniProt Q15392) | 0.061 | -0.074 | 0.013 | -0.087 | -0.123 | 0.047 | 1.05 (active) | -0.038 | 0.711 | 0.055 | 0.229 | 0.428 | 0.076 | 0.056 | 0.027 | -0.025 | 0.276 | -0.063 | 0.982 (active) | -0.053
DHPS (UniProt P49366) | 0.268 (active) | -0.024 | -0.001 | 0.03 | -0.033 | -0.047 | -0.018 | 0.063 | 0.05 | 0.024 | 0.015 | -0.008 | 0.043 | -0.047 | 0.059 | 0.032 | -0.046 | -0.054 | 0.051 | 0.067
FAM160A2 isoform 2 (UniProt Q8N612) | -0.082 |  | 0.067 |  | 0.031 |  | 0.158 | 0.103 |  | -0.056 |  | -0.004 | 0.042 | -0.041 | 0.179 | 0.115 | -0.28 | 0.212 | -0.003 | -0.192
ELOVL5 isoform 2 (UniProt Q9NYP7) |  | -0.157 | -0.041 | -0.224 | -0.026 | -0.05 | -0.142 | 0 | 0.094 | 0 | 0.038 |  | 0.048 | -0.004 | 0.074 | -0.34 | -0.01 | 0.082 |  | -0.311
